Experimental data reported in PubChem BioAssay (NCI).
About 83,000 compounds went through this panel and 20% of them were active in at least one assay; those are over-represented in the sample as a whole.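 Cell lines were cultured in 96-well plates, exposed to a single compound concentration, and assessed for percent growth 48 hours later.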 A number with no mark means an inactive call. Active and inactive are the calls of the source. Rule for the calls: active = growth percent below 10; inactive = the rest.

These compounds were tested on HL-60(TB) leukemia (assay: NCI-60 one-dose screen, 48 h (100 = growth as untreated, 0 = no growth, -100 = all killed)). Settings: 10 µM unless noted.
In the case of `O=C(/C=C/c1ccco1)c1nc2ccccc2n1Cc1ccc(F)cc1`, the growth is reported as 15.8%. For `COC(=O)C[C@](O)(CCC(C)C)C(=O)O[C@H]1C(OC)=C[C@@]23CCCN2CCc2cc4c(cc2[C@@H]13)OCO4`, the growth was -38.5% (active). In the case of `C[C@H]1[C@H](OC(=O)CCC(=O)N(CCCc2cn(-c3ccc(C#N)cc3)nn2)CCNc2ccnc3cc(Cl)ccc23)O[C@@H]2OC3(C)CC[C@H]4[C@H](C)CC[C@@H]1[C@@]24OO3`, the growth is reported as -29.9% (active).

What follows are compounds tested on CCRF-CEM leukemia in the same assay as above. Settings: 10 µM.
`COc1cc2cc(C(=O)N3C[C@@H](CCl)c4c3cc(OC(=O)N3CCN(C)[C@@H]5CSSC[C@H]53)c3ccccc43)[nH]c2c(OC)c1OC` was tested, and the growth was -23.1% (active). With `CC1=C(CCC=O)C2=C(C)C3(CC3)[C@@](C)(O)C(=O)C2=C1` the growth was -15.3% (active). For `COC(=O)C[C@](O)(CCC(C)C)C(=O)O[C@@H]1C(OC)=C[C@]23CCCN2CCc2cc4c(cc2[C@H]13)OCO4`, the growth was -12% (active). `O=C(/C=C/c1ccc(Cl)cc1)c1nc2ccccc2n1Cc1ccc(F)cc1` was tested, and the growth was -13.1% (active). In the case of `CC[C@]12C=CCN3CC[C@@]4(c5ccc(OC)cc5N(C)[C@H]4[C@@](O)(C(=O)OC)[C@@H]1OC(=O)CCC[P+](C1CCCCC1)(C1CCCCC1)C1CCCCC1)[C@@H]32`, the growth is reported as -40.9% (active). For `CC1=C2C(=C[C@@](C)(COP(=O)(Oc3ccccc3)Oc3ccccc3)[C@@H]2O)C(=O)[C@@](C)(O)C12CC2`, the growth was 12.5%. For `CC(=O)Oc1ccccc1C(=O)NC([Se])=NC1CCCCC1`, the growth was 28.5%. For `CCOP(=O)(CC(F)(F)C(F)(F)F)OCC`, the growth was 8.28% (active). With `CC(C)C[C@H](NC(=O)CNC(=O)C[C@H]1O[C@@H]2OC3(C)CC[C@H]4[C@H](C)CC[C@@H]([C@H]1C)[C@@]24OO3)B(O)O` the growth was -9.96% (active). Compound `C[C@H]1[C@@H](Oc2ccc(-c3cn(-c4ccnc5cc(Cl)ccc45)nn3)cc2)O[C@@H]2OC3(C)CC[C@H]4[C@H](C)CC[C@@H]1[C@@]24OO3` has a growth of 38.8%. In the case of `C[C@H]1[C@H](OC(=O)CCC(=O)N(CCCc2cn(-c3ccc([N+](=O)[O-])cc3)nn2)CCNc2ccnc3cc(Cl)ccc23)O[C@@H]2OC3(C)CC[C@H]4[C@H](C)CC[C@@H]1[C@@]24OO3`, the growth is reported as 26.3%. `COc1cc2cc(C(=O)N3C[C@@H](CCl)c4c3cc(OC(=O)N3CCN(C)[C@@H]5CSSC[C@@H]53)c3ccccc43)[nH]c2c(OC)c1OC` was tested, and the growth was -25.1% (active). Work on `COc1cc2cc(C(=O)N3C[C@@H](CCl)c4c3cc(OC(=O)N3CCN(C(=O)CCC(=O)N5CCN(C)CC5)[C@@H]5CSSC[C@@H]53)c3ccccc43)[nH]c2c(OC)c1OC` yielded a growth of 25.2%. Compound `COC(=O)c1ccc(-n2cc(CCCN(CCNc3ccnc4cc(Cl)ccc34)C(=O)CCC(=O)O[C@@H]3O[C@@H]4OC5(C)CC[C@H]6[C@H](C)CC[C@@H]([C@H]3C)[C@@]46OO5)nn2)cc1` has a growth of 15.9%. With `O=C([Se]C1C=CCCC1)c1ccc(C(=O)[Se]C2C=CCCC2)s1` (configuration not stated) the growth was -36.7% (active). `O=C(/C=C/c1cccc(Br)c1)c1nc2ccccc2n1Cc1ccc(F)cc1` was tested, and the growth was -18.8% (active). For `CC[C@]12C=CCN3CC[C@@]4(c5ccc(OC)cc5N(C)[C@H]4[C@@](O)(C(=O)OC)[C@@H]1OC(=O)CCC[P+](c1ccc(C)cc1)(c1ccc(C)cc1)c1ccc(C)cc1)[C@@H]32`, the growth was -67% (active). Work on `O=C(NC([Se])=NC1CCCCC1)c1ccccc1` yielded a growth of 54.5%. For `O=C(/C=C/c1ccc(F)cc1)c1nc2ccccc2n1Cc1ccc(F)cc1`, the growth was 7.89% (active). For `O=C(/C=C/c1ccccc1)c1nc2ccccc2n1Cc1ccc(Br)cc1`, the growth was -7.81% (active). With `C=CC[Se]C(=O)c1cncc(C(=O)[Se]CC=C)c1` the growth was -39.9% (active). With `COc1ccc(OC)c(/C=C/C(=O)c2nc3ccccc3n2Cc2ccc(F)cc2)c1` the growth was -18.5% (active). `O=C(/C=C/c1ccc(F)cc1)c1nc2ccccc2n1Cc1ccc(Br)cc1` was tested, and the growth was -1.81% (active). For `CC[C@]12C=CCN3CC[C@@]4(c5ccc(OC)cc5N(C)[C@H]4[C@@](O)(C(=O)OC)[C@@H]1OC(=O)CCCC[P+](c1ccc(C)cc1)(c1ccc(C)cc1)c1ccc(C)cc1)[C@@H]32`, the growth was -72.4% (active). `CC(C)N=C([Se])NC(=O)c1cccs1` gave a growth of 29.7%. `CC1=C(CCC=NNC(N)=O)C2=C(C)C3(CC3)[C@@](C)(O)C(=O)C2=C1` showed a growth of 10.4%. Compound `Cc1ccc2[nH]c(=S)n(-c3ccc(F)cc3)c(=O)c2c1` has a growth of 86.3%. With `C#CC[Se]C(=O)c1ccc2n[se]nc2c1` the growth was -24.8% (active). `CC1=C(COCCOC(=O)c2ccc(S(=O)(=O)F)cc2)C2=C(C)C3(CC3)[C@@](C)(O)C(=O)C2=C1` gave a growth of 15.8%. For `CC12CCC3(CCC(=O)NCCCNc4ccnc5cc(Cl)ccc45)[C@@](C)(OO[C@]3(C)O1)O2`, the growth was 3.78% (active). Compound `O=C(/C=C/c1ccc(Br)cc1)c1nc2ccccc2n1Cc1ccc(Br)cc1` has a growth of 10.3%. `COC(=O)CCn1c(-c2ccc(-n3cc(-c4ccc(O[C@H]5O[C@@H]6OC7(C)CC[C@H]8[C@H](C)CC[C@@H]([C@H]5C)[C@@]68OO7)cc4)nn3)cc2)nc2ccccc21` gave a growth of 28.1%. `CC1=C(C=O)C2=C(C)C3(CC3)[C@@](C)(O)C(=O)C2=C1` gave a growth of 18%. Compound `N#C[Se]CC(=O)Nc1cccc(C(F)(F)F)c1` has a growth of 22.5%. In the case of `CCC[Se]C(=O)c1ccc(C(=O)[Se]CCC)s1`, the growth is reported as 13.6%. In the case of `C[C@H]1[C@@H](CC(=O)N[C@@H](Cc2coc3ccccc23)B(O)O)O[C@@H]2OC3(C)CC[C@H]4[C@H](C)CC[C@@H]1[C@@]24OO3`, the growth is reported as -10.3% (active). Work on `O=C(/C=C/c1ccco1)c1nc2ccccc2n1Cc1ccc(F)cc1` yielded a growth of 21.4%. In the case of `COC(=O)C[C@](O)(CCC(C)C)C(=O)O[C@H]1C(OC)=C[C@@]23CCCN2CCc2cc4c(cc2[C@@H]13)OCO4`, the growth is reported as -5.42% (active). For `C[C@H]1[C@H](OC(=O)CCC(=O)N(CCCc2cn(-c3ccc(C#N)cc3)nn2)CCNc2ccnc3cc(Cl)ccc23)O[C@@H]2OC3(C)CC[C@H]4[C@H](C)CC[C@@H]1[C@@]24OO3`, the growth was 15%.
